In PubChem BioAssay (NCATS):
Records with an inconclusive call do not appear. Calls of active or inactive are those of the source. The call rests on the fitted dose curve; in most records, active means well fitted inhibition curve with a large enough effect; inconclusive means small, poorly fitted or top-dose-only effect; inactive means flat fitted curve, though single readings scatter.

Assays:
Assay in all cases: qHTS profiling for inhibitors of Plasmodium falciparum proliferation (AID 504749); further: nearly all actives have a fitted effect of over 60% in size
Conditions in all cases: P. falciparum in erythrocytes, SYBR Green DNA, 72 h; series mostly up to 28.7 µM
CP250 = test system: CP250
Summary of the method: (§1)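 Infected RBCs, 0.3% parasitemia/2.5% Hct final; cpd 72 h, 37 C, 5% CO2; lysis buffer with saponin/triton/SYBR Green I, o/n RT dark; FI 485/535; norm. to artemisinin (0.29 uM) and DMSO.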

CP252 = test system: CP252
Summary of the method: as §1

CP256 = test system: CP256
Summary of the method: as §1

CP260 = test system: CP260
Summary of the method: as §1

CP262 = test system: CP262
Summary of the method: as §1

CP265 = test system: CP265
Summary of the method: as §1

CP266 = test system: CP266
Summary of the method: as §1

CP268 = test system: CP268
Summary of the method: as §1

CP269 = test system: CP269
Summary of the method: as §1

CP286 = test system: CP286
Summary of the method: as §1

Measured: Potency
Potency means the concentration at half of the fitted maximal effect.

O=C(CCNNC(=O)c1ccncc1)NCc1ccccc1
inactive: all assays above

CC(=O)Nc1nnc(S(N)(=O)=O)s1
inactive: all assays above

CN1CCN(C2=Nc3ccccc3Oc3ccc(Cl)cc32)CC1
inactive: all assays above

Cc1nc2c([nH]1)c(=O)n(C)c(=O)n2Cc1ccco1
inactive: all assays above

CC[N+](C)(C)c1cccc(O)c1
inactive: all assays above

CCCCCN(CCCCC)C(=O)C(CCC(=O)O)NC(=O)c1ccc(Cl)c(Cl)c1 (configuration not stated)
inactive: all assays above

COc1cc2c(cc1OC)-c1cc(=Nc3c(C)cc(C)cc3C)n(C)c(=O)n1CC2
active: CP250 3.55 µM | CP252 11.2 µM | CP256 4.47 µM | CP260 3.16 µM | CP262 4.78 µM | CP265 7.94 µM | CP266 6.75 µM | CP268 1.51 µM | CP269 4.78 µM | CP286 2 µM

NC/C=C/C(=O)O
inactive: all assays above

FC(F)(F)c1ccccc1-n1ccnc1
inactive: all assays above

O=c1[nH]c(=O)n([C@H]2C[C@H](O)[C@@H](CO)O2)cc1Br
inactive: all assays above

CCCOc1ccccc1-c1nc2n[nH]nc2c(=O)[nH]1
inactive: all assays above

O=C(O)CP(=O)(O)O
inactive: all assays above

CCN(Cc1ccncc1)C(=O)C(CO)c1ccccc1 (configuration not stated)
inactive: all assays above

NS(=O)(=O)c1cc2c(cc1Cl)NC(C1CC3C=CC1C3)NS2(=O)=O (configuration not stated)
inactive: all assays above

CN(C)C(=O)Oc1ccc[n+](C)c1
inactive: all assays above

NCCCNCCSP(=O)(O)O
inactive: all assays above

OCCN1CCN(CCCN2c3ccccc3C=Cc3ccccc32)CC1
active: CP250 6.31 µM | CP252 6.31 µM | CP256 3.55 µM | CP260 5.01 µM | CP262 6.75 µM | CP265 4.47 µM | CP266 13.5 µM | CP268 13.5 µM | CP269 9.53 µM | CP286 7.08 µM

NC(=O)c1ncn([C@@H]2O[C@H](CO)[C@@H](O)[C@H]2O)c1O
inactive: all assays above

CC(=O)[C@@]1(O)CC[C@H]2[C@@H]3CCC4=CC(=O)CC[C@]4(C)[C@H]3CC[C@@]21C
inactive: all assays above

CCCCNC(=O)NS(=O)(=O)c1ccc(C)cc1
inactive: all assays above

COC(=O)C1=C(C)NC(C)=C(C(=O)OC(C)(C)CN(C)CCC(c2ccccc2)c2ccccc2)C1c1cccc([N+](=O)[O-])c1 (configuration not stated)
active: CP250 3.55 µM | CP252 3.55 µM | CP256 2.82 µM | CP260 2.24 µM | CP262 4.26 µM | CP265 3.55 µM | CP266 6.75 µM | CP268 7.57 µM | CP269 4.26 µM | CP286 2.51 µM

CNC1(C)C2CCC(C2)C1(C)C (configuration not stated)
inactive: all assays above

CC(=O)Oc1cc(C(C)C)c(OCCN(C)C)cc1C
inactive: all assays above

C[N+](C)(C)CCOC(N)=O
inactive: all assays above

CCO/C([O-])=N/c1c[n+](N2CCOCC2)no1
inactive: all assays above

CN=C(NC#N)NCCSCc1nc[nH]c1C
inactive: all assays above

C[N+](C)(C)CCCCCCCCCC[N+](C)(C)C
active: CP250 7.08 µM | CP252 3.98 µM | CP256 2.51 µM | CP260 2.24 µM | CP262 1.69 µM | CP265 2.82 µM | CP266 4.78 µM | CP268 4.78 µM | CP269 3.38 µM | CP286 4.47 µM

NC(=O)N1c2ccccc2C=Cc2ccccc21
inactive: all assays above

O=C(O)CN(CCOCCOCCN(CC(=O)O)CC(=O)O)CC(=O)O
inactive: all assays above

Cc1nnc(SCC2=C(C(=O)O)N3C(=O)[C@@H](NC(=O)Cn4cnnn4)[C@H]3SC2)s1
inactive: all assays above

CCNC(=O)N1CCN(CCCC(c2ccc(F)cc2)c2ccc(F)cc2)CC1
active: CP250 1 µM | CP252 3.98 µM | CP256 0.794 µM | CP260 3.16 µM | CP262 3.01 µM | CP265 0.794 µM | CP266 6.01 µM | CP268 2.39 µM | CP269 5.36 µM | CP286 2.24 µM

CCN1CCC[C@H]1CNC(=O)c1c(O)c(Cl)cc(Cl)c1OC
inactive: all assays above

O=C1CC2(CCCC2)CC(=O)N1CCCCN1CCN(c2ncccn2)CC1
inactive: all assays above

CCOC(=O)C1=C(C)NC(C)=C(C(=O)OC)C1c1cccc(Cl)c1Cl (configuration not stated)
inactive: all assays above

C[N+](C)(C)CCOC(=O)CCC(=O)OCC[N+](C)(C)C
inactive: all assays above

CCN(CC)CC(=O)Nc1c(C)cccc1C
inactive: all assays above

Cc1nc2ccccn2c(=O)c1CCN1CCC(C(=O)c2ccc(F)cc2)CC1
not listed: CP286
inactive: all other assays above

Cc1cc(C)c(/C=C2\C(=O)Nc3ccccc32)[nH]1
inactive: all assays above

CN(C(=O)CCCOc1ccc2[nH]c(=O)ccc2c1)C1CCCCC1
not listed: CP266
inactive: all other assays above

Cc1scc2c1N(C(=O)CN1CCN(C)CC1)c1ccccc1NC2=O
not listed: CP262
inactive: all other assays above

CCCN(CCC)CCc1cccc2c1CC(=O)N2
inactive: all assays above
